From publication PMC7819943, “Rice protein-binding microarrays: a tool to detect cis-acting elements near promoter regions in rice”
The full ranking holds about 68,000 sequences; the median of “fluorescence intensity (a.u.)” is about 9,100, and the highest 2% start at about 16,000. The full list was thinned out, with the highest values kept by preference.

These sequences were tested against OsWRKY34 (Oryza sativa, UniProt Q0JBA9 1-250) (assay: protein-binding microarray (RPBM); PBS, 2% BSA, 51.3 ng/ul salmon testes DNA, 50 uM zinc acetate, 200 nM TF, 25 C, 1 h; high values mean tight binding). Conditions: protein: recombinant; tags: N-terminal polyhistidine and DsRed monomer fusion (pET32a); label: CyDye5-dUTP incorporated in the synthesized complementary strand; 3' TTTTT single-stranded linker to array surface; dsDNA, one strand shown.
Summary of the method: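 Polyhistidine-tagged DsRed fusions of transcription factors, joined at the N-terminus, were expressed in E. coli BL21-CodonPlus and isolated on Ni–NTA. They were incubated at 200 nM for 1 h at 25 °C on a custom Agilent array, double-stranded and BSA-blocked, in PBS with 2% BSA, salmon testes DNA and 50 µM zinc acetate. The binding signal is per-feature fluorescence intensity (arbitrary units) read on an Axon 4000B scanner after washing.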

Sequence of OsWRKY34 (Q0JBA9 entry or part of it): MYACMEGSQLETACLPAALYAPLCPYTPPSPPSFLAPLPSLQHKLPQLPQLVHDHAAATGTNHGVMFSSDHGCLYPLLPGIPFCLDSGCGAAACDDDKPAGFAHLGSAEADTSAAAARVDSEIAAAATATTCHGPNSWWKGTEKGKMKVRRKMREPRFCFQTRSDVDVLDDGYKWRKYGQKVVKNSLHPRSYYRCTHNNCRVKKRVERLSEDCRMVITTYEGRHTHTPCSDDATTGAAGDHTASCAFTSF

Sequence	binding signal
ATATAGCTTGCTTGTTCGGTTGTTCCACTGTTCCGTGAGGCGGAGTCACCTAGTGCAG	8310 fluorescence intensity (a.u.)
AACGGTTCTTCTGGTCATTTCCAATTCGCCATCCGTCTGTCGGAGTCACCTAGTGCAG	8930 fluorescence intensity (a.u.)
GCTTCGGCTCGGGGTGGGTTGGGTTGGGTTGGGTTCGATGCGGAGTCACCTAGTGCAG	32400 fluorescence intensity (a.u.)
TAACTTAACGTGATTTTCCTGTATGGACCTTAATTATGTTCGGAGTCACCTAGTGCAG	8580 fluorescence intensity (a.u.)
CTTCTCCTGCTTGTTTCCTTGTCTTGTGGTGCATCACATCCGGAGTCACCTAGTGCAG	8810 fluorescence intensity (a.u.)
TTTAAAAGTCAACGGCGTCAGAGGGAGTATATATTTTAGCCGGAGTCACCTAGTGCAG	9840 fluorescence intensity (a.u.)
CAAATTACTACTACCTCCGTCCCAAAATAATTGCATTTCTCGGAGTCACCTAGTGCAG	8950 fluorescence intensity (a.u.)
CGGCCCAGGTGGGAGAGGAGGGGAGGGGAGGGGAGGGATGCGGAGTCACCTAGTGCAG	19800 fluorescence intensity (a.u.)
CTTCAACTTTCTCGTTTTCCGTCAGCACGCTTTCCAAACTCGGAGTCACCTAGTGCAG	9080 fluorescence intensity (a.u.)
CATTGTGCGCTCTGGAGAGGCTCCAAACCACCATTGTTCGCGGAGTCACCTAGTGCAG	8090 fluorescence intensity (a.u.)
GTGCAGCAATCATCTCGTCCACCTCACCTTACCCGAAACCCGGAGTCACCTAGTGCAG	8340 fluorescence intensity (a.u.)
CATATGCACTAACAAAACCGAGTAGGAGGGTGGGTATTTGCGGAGTCACCTAGTGCAG	8580 fluorescence intensity (a.u.)
TAGCTCCATTGTTCGATCTCATCTCCCTTAGCTAGCTACTCGGAGTCACCTAGTGCAG	8130 fluorescence intensity (a.u.)
GTGCTCATCCGCCTCCTCGGGTCGTCTCCATCGACCTCCTCGGAGTCACCTAGTGCAG	9120 fluorescence intensity (a.u.)
GCAAAAGCCAAACTGAATTCCCGACGCGTGCGCGCGCGCACGGAGTCACCTAGTGCAG	8180 fluorescence intensity (a.u.)
TGTCTTGGTCTTGTGGCGTTTATTGTTGCCGTCTGAGCGACGGAGTCACCTAGTGCAG	11000 fluorescence intensity (a.u.)
GGGCAAGGGGAGCGGATGGGCGGGGAGGAGGCAGGCTGCGCGGAGTCACCTAGTGCAG	11600 fluorescence intensity (a.u.)
ATATGTTTAAAAAAGTCAACGGCGTCAAACATTTAGGGATCGGAGTCACCTAGTGCAG	18600 fluorescence intensity (a.u.)
AAACTTGAAGAAATTTGACTTTAGCTAAAGTCAAAACATCCGGAGTCACCTAGTGCAG	10600 fluorescence intensity (a.u.)
TCTTCCTCATGCGATTTGGTTGGTTGGTTTGACGCTACACCGGAGTCACCTAGTGCAG	13600 fluorescence intensity (a.u.)
ATTTAGGGAAATTATAACCATGCCACTCTGTCGTGTTTTCCGGAGTCACCTAGTGCAG	9180 fluorescence intensity (a.u.)
ACAGTTTTCTCCATCTTGGCCATTCGTGTGCTATATCCATCGGAGTCACCTAGTGCAG	16500 fluorescence intensity (a.u.)
ATAGATGACGCCGTTGATTTTTTCTCATATGTTTGACCATCGGAGTCACCTAGTGCAG	11600 fluorescence intensity (a.u.)
